# PubChem BioAssay (EPA / NIEHS)
# Inconclusive results are not listed. The source made the active and inactive calls. The calls were made as follows, unless noted: active = hit-call score of the fitted dose curve at least 0.9, where 1 is the maximum; inconclusive = response in the unintended direction; inactive = score below 0.9.
# How the values were obtained:
# [1] = TOX21_p53_BLA_p2_viability: Viability Assessment in the Tox21 HCT-116 p53 Agonism Beta-lactamase Assay, Phase 2 (AID 2283591);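 also: actives lower the ATP signal meaning cytotoxicity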
# How it was run: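 HCT-116 p53-bla cells (4000/well) rested 5 h at 37C, then received compounds in DMSO (217-fold dilution) for 16 h at 37C, 5% CO2. After the CCF4 read, CellTiter-Glo was added; ATP luminescence was read after 30 min at room temperature.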
# [2] = molecular target: Cellular tumor antigen p53 (Homo sapiens) (UniProt P04637); assay: TOX21_p53_BLA_p2_ratio: Tox21 HCT-116 p53 Agonism Beta-lactamase Assay, Ratio, Phase 2 (AID 2283592)
# How it was run: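 An inducible beta-lactamase reporter in HCT116 cells signals p53 pathway activation. After 16 h chemical exposure at 37C, cells load CCF4-AM substrate for 2 h at room temperature; activity is the cleaved/uncleaved emission ratio relative to DMSO.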
# [3] = molecular target: Cellular tumor antigen p53 (Homo sapiens) (UniProt P04637); assay: TOX21_p53_BLA_p3_ratio: Tox21 HCT-116 p53 Agonism Beta-lactamase Assay, Ratio, Phase 3 (AID 2283596)
# How it was run: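 HCT116 p53-bla cells (4000/well) given compound in DMSO (217-fold dilution) after 5 h, incubated 16 h at 37C. CCF4-AM substrate 2 h at room temperature; 460/530 nm emission ratio, gain fitted against DMSO.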
# [4] = TOX21_p53_BLA_p4_viability: Viability Assessment in the Tox21 HCT-116 p53 Agonism Beta-lactamase Assay, Phase 4 (AID 2283597);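 also: hits lower the luminescence signal meaning cytotoxicity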
# How it was run: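 Compound exposure of HCT116 cells lasts 16 h at 37C, 5% CO2, with DMSO stocks diluted 217-fold. Cellular ATP is then quantified by CellTiter-Glo luminescence after 30 min at room temperature.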
# [5] = molecular target: Cellular tumor antigen p53 (Homo sapiens) (UniProt P04637); assay: TOX21_p53_BLA_p5_ratio: Tox21 HCT-116 p53 Agonism Beta-lactamase Assay, Ratio, Phase 5 (AID 2283599)
# How it was run: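 HCT-116 cells carrying a p53-inducible beta-lactamase reporter were seeded at 4000 cells/well and dosed after 5 h with compound in DMSO (217-fold dilution). After 16 h at 37C, CCF4-AM substrate was added for 2 h, and the 460/530 nm emission ratio was scored as gain-of-signal versus DMSO.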
# [6] = TOX21_p53_BLA_p5_viability: Viability Assessment in the Tox21 HCT-116 p53 Agonism Beta-lactamase Assay, Phase 5 (AID 2283600)
# How it was run: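 Counter-readout for cytotoxicity: ATP-dependent luminescence from CellTiter-Glo, read in the beta-lactamase wells after 30 min at RT, following a 16 h compound exposure at 37C.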
# [7] = molecular target: Cellular tumor antigen p53 (Homo sapiens) (UniProt P04637); assay: TOX21_p53_BLA_p4_ratio: Tox21 HCT-116 p53 Agonism Beta-lactamase Assay, Ratio, Phase 4 (AID 2283601)
# How it was run: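 HCT116 cells carrying an inducible beta-lactamase reporter were plated at 4000 cells/well, rested 5 h, then exposed to compounds in DMSO (217-fold dilution) for 16 h at 37C. CCF4-AM substrate was loaded 2 h at room temperature; 460/530 nm emission ratio scored gain-of-signal versus DMSO.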
# PGR (gene 5241) [8] = molecular target: PGR (gene 5241) (UniProt P06401); assay: TOX21_PR_BLA_Followup_Antagonist_ratio: Tox21 HEK293 Progesterone Receptor (PR) Antagonism Beta-lactamase Follow-Up Assay, Ratio (AID 2283934)
# How it was run: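 PR-UAS-bla HEK293T cells in medium with 2% charcoal-stripped FBS were treated with compounds plus 1 nM (final) promegestone (R5020) for 16 hr at 37C. LiveBLAzer B/G FRET substrate was then added for 2 h at room temperature; signal is cleaved/uncleaved substrate ratio versus DMSO.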
# [9] = TOX21_PR_BLA_Followup_Agonist_viability: Viability Assessment in the Tox21 HEK293 Progesterone Receptor (PR) Agonism Beta-lactamase Follow-Up Assay (AID 2283935);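 also: signal loss means lower viability so actives are cytotoxic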
# How it was run: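 PR-UAS-bla HEK293T cells in 2% charcoal-stripped FBS medium, compound added after 6 hr plating, 16 hr at 37C/5% CO2. After bla FRET read, CellTiter-Glo added; luminescence read after 30 min at room temperature; signal loss marks cytotoxicity.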
# [10] = TOX21_PR_BLA_Followup_Antagonist_viability: Viability Assessment in the Tox21 HEK293 Progesterone Receptor (PR) Antagonism Beta-lactamase Follow-Up Assay (AID 2283936);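 also: hits lower the luminescence signal meaning cytotoxicity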
# How it was run: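 PR-UAS-bla HEK293T cells (3,000/well, 2% charcoal-stripped FBS) given compound plus R5020 agonist, 16 h at 37C. CellTiter-Glo added after bla read, 30 min at room temperature; luminescence loss indicates cytotoxicity.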
# PGR (gene 5241) [11] = molecular target: PGR (gene 5241) (UniProt P06401); assay: TOX21_PR_LUC_Followup_Antagonist: Tox21 HEK293 Progesterone Receptor (PR) Antagonism Luciferase Follow-Up Assay (AID 2283938);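 also: curve fitted upward as signal gain over DMSO baseline despite antagonist label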
# How it was run: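 A follow-up to the PR bla screen using HEK293-PR-A-luc cells, multiplexed with cell viability to flag cytotoxicity. Reporter luminescence after 16 h compound exposure was analysed relative to DMSO.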
# [12] = CCTE_Harrill_HTTr_Viability_MCF7: CCTE's 6-hour Cell Viability Assessment for the High-Throughput Transcriptomics (HTTr) Platform, in MCF-7 cells cultured in DMEM + 10% fetal bovine serum, Harrill Lab (AID 2284010; active = hit-call score of the fitted dose curve at least 0.9, where 1 is the maximum; inactive = score below 0.9)
# How it was run: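 Membrane integrity was scored by high-content imaging of propidium iodide dye exclusion after a 6 h exposure across an eight-point dilution series. Data were fitted bidirectionally relative to DMSO as negative control and baseline.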
# [13] = CCTE_Harrill_HTTr_Apoptosis_MCF7: CCTE's 6-hour Apoptosis Assessment for the High-Throughput Transcriptomics (HTTr) Platform, in MCF-7 cells cultured in DMEM + 10% fetal bovine serum, Harrill Lab (AID 2284011; active = hit-call score of the fitted dose curve at least 0.9, where 1 is the maximum; inactive = score below 0.9)
# How it was run: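 Cells are dosed with test chemicals at eight concentrations and imaged 6 hours later for caspase-3/7 activity using a green fluorogenic detection reagent. Activity is fitted in both directions against DMSO controls.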
# [14] = CCTE_Harrill_HTTr_CellCount_MCF7: CCTE's Cell Proliferation Assessment for the High-Throughput Transcriptomics (HTTr) Platform, Harrill Lab (AID 2284012);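 also: cells exposed to compound for six hours; intended direction is loss of nuclei count meaning fewer cells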
# How it was run: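 MCF-7 cells were exposed for 6 h to an eight-point dilution series; Hoechst-labeled nuclei were counted by high content imaging. Curves were fitted bidirectionally against DMSO as negative control and baseline, with signal loss indicating reduced cell count.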
# [15] = molecular target: Estrogen receptor (Homo sapiens) (UniProt P03372); assay: CCTE_Deisenroth_AIME_96WELL_LUC_Active: CCTE's 96-well Estrogen Receptor Transactivation Assay with AIME metabolic competence (ERTA luciferase; metabolism positive), Deisenroth Lab (AID 2284023)
# How it was run: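 Chemicals pre-incubated 2 h with alginate-immobilized phenobarbital/beta-naphthoflavone-induced male Sprague Dawley rat liver S9, then medium transferred to VM7Luc4E2 cells for 24 h luciferase read-out. 10-point series 0.002 - 200 uM; fitted relative to 17beta-estradiol.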
# [16] = molecular target: Estrogen receptor (Homo sapiens) (UniProt P03372); assay: CCTE_Deisenroth_AIME_96WELL_LUC_Inactive: CCTE's 96-well Estrogen Receptor Transactivation Assay without AIME metabolic competence (ERTA luciferase; metabolism negative), Deisenroth Lab (AID 2284025)
# How it was run: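 VM7Luc4E2 breast cells, luciferase read 24 h after dosing with medium pre-incubated 2 h on alginate-water lids (metabolism negative). 10-point series 0.002–200 uM, single technical replicate, n≥4; fit relative to 17beta-estradiol.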
# Cellular tumor antigen p53 (Homo sapiens), sequence (P04637 whole entry, looked up): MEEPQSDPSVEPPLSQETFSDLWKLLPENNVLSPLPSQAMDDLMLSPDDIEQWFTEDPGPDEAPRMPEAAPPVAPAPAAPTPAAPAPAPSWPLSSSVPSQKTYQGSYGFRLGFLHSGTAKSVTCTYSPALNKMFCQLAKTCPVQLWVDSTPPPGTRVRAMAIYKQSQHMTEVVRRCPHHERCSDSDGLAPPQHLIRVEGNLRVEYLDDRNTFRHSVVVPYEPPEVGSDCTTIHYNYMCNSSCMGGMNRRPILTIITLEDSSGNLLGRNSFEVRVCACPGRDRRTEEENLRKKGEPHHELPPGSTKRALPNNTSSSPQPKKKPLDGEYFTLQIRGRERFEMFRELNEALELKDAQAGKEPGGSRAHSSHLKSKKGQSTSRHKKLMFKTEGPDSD
# PGR (gene 5241), sequence (P06401 whole entry, looked up): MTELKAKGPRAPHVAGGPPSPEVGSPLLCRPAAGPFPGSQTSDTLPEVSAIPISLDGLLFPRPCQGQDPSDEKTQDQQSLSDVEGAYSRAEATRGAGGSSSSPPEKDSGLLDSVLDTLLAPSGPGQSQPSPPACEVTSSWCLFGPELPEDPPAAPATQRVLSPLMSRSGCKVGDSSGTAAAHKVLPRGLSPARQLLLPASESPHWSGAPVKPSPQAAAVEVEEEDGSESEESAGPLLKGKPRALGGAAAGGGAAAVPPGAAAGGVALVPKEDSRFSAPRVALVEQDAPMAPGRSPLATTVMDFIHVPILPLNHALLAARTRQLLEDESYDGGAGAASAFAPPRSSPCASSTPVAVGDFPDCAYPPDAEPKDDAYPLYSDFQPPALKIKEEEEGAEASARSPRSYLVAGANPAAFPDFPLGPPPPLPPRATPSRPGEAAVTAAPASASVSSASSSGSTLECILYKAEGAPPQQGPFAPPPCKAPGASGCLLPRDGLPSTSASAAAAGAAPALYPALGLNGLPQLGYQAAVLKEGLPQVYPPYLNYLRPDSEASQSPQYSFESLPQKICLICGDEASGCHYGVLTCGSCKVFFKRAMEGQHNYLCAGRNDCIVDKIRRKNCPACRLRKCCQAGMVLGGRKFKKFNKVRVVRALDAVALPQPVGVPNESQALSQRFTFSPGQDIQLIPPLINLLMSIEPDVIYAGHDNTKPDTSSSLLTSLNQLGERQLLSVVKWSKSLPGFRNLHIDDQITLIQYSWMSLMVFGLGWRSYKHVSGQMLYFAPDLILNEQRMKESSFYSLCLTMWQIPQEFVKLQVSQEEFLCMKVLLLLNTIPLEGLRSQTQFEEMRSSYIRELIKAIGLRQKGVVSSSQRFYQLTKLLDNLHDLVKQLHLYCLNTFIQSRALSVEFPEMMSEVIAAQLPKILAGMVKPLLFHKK
# Estrogen receptor (Homo sapiens), sequence (P03372 whole entry, looked up): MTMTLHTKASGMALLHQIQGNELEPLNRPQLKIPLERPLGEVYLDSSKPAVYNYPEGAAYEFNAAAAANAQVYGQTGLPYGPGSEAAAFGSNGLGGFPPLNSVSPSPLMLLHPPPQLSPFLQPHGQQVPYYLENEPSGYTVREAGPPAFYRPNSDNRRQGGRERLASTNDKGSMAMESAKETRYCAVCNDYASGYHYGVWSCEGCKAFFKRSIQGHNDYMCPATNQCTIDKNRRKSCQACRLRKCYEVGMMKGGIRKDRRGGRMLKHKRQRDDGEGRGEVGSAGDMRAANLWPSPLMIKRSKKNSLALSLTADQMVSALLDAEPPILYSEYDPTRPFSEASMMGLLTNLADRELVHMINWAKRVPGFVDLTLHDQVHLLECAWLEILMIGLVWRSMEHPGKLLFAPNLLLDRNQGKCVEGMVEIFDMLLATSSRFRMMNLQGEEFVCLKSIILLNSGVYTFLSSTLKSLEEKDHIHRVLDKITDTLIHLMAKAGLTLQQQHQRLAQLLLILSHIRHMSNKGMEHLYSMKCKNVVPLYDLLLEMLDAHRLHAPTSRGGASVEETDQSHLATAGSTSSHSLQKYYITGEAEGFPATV
smiles,measurement,setting,value
CC1(O)CCC(C(C)(C)O)CC1 (stereo not given),outcome,[1],inactive
same,outcome,[2],inactive
same,outcome,[3],inactive
same,outcome,[4],inactive
same,outcome,[5],inactive
same,outcome,[6],inactive
same,outcome,[7],inactive
CCN(CC)CCOCCOC(=O)C(CC)(CC)c1ccccc1,outcome,[1],inactive
same,outcome,[2],inactive
same,outcome,[3],inactive
same,outcome,[4],inactive
same,outcome,[5],inactive
same,outcome,[6],inactive
same,outcome,[7],inactive
Cc1ccccc1C(=O)N1CC/C(=N\OS(=O)(=O)O)c2ccc(Cl)cc21,outcome,[1],inactive
same,outcome,[2],inactive
same,outcome,[3],inactive
same,outcome,[4],inactive
same,outcome,[5],inactive
same,outcome,[6],inactive
same,outcome,[7],inactive
CCCCN=C(N)N=C(N)N,outcome,[1],inactive
same,outcome,[2],inactive
same,outcome,[3],inactive
same,outcome,[4],inactive
same,outcome,[5],inactive
same,outcome,[6],inactive
same,outcome,[7],inactive
Nc1ccc(Oc2ccc(Cl)cc2)cc1,outcome,[1],inactive
same,outcome,[2],inactive
same,outcome,[3],inactive
same,outcome,[4],inactive
same,outcome,[5],inactive
same,outcome,[6],inactive
same,outcome,[7],inactive
CCCCCCCCCCCCCCCCCCCCCC(=O)Nc1ccn([C@@H]2O[C@H](CO)[C@@H](O)[C@@H]2O)c(=O)n1,outcome,[1],inactive
same,AC50,[2],19 µM (active)
same,AC50,[3],23 µM (active)
same,outcome,[4],inactive
same,outcome,[5],inactive
same,outcome,[6],inactive
same,AC50,[7],14.3 µM (active)
NC(=O)c1ncn([C@@H]2O[C@H](CO)[C@@H](O)[C@H]2O)c1O,outcome,[1],inactive
same,outcome,[2],inactive
same,outcome,[3],inactive
same,outcome,[4],inactive
same,outcome,[5],inactive
same,outcome,[6],inactive
same,outcome,[7],inactive
CCOC(=O)OC(C)OC1=C(C(=O)Nc2ccccn2)N(C)S(=O)(=O)c2ccccc21 (stereo not given),outcome,[1],inactive
same,outcome,[2],inactive
same,outcome,[3],inactive
same,outcome,[4],inactive
same,outcome,[5],inactive
same,outcome,[6],inactive
same,outcome,[7],inactive
S=C1SCN(Cc2ccccc2)CN1Cc1ccccc1,outcome,[1],inactive
same,outcome,[2],inactive
same,outcome,[3],inactive
same,outcome,[4],inactive
same,outcome,[5],inactive
same,outcome,[6],inactive
same,outcome,[7],inactive
COc1ccc(CN2CCN(C(c3ccc(F)cc3)c3ccc(F)cc3)CC2)c(OC)c1OC,AC50,[1],23 µM (active)
same,outcome,[2],inactive
same,outcome,[3],inactive
same,AC50,[4],23 µM (active)
same,outcome,[5],inactive
same,outcome,[6],inactive
same,outcome,[7],inactive
OCc1ccccn1,outcome,[1],inactive
same,outcome,[2],inactive
same,outcome,[3],inactive
same,outcome,[4],inactive
same,outcome,[5],inactive
same,outcome,[6],inactive
same,outcome,[7],inactive
O=C(OCC(COC(=O)c1ccccc1)(COC(=O)c1ccccc1)COC(=O)c1ccccc1)c1ccccc1,outcome,[1],inactive
same,outcome,[2],inactive
same,AC50,[3],54.3 µM (active)
same,outcome,[4],inactive
same,outcome,[5],inactive
same,outcome,[6],inactive
same,outcome,[7],inactive
CC(C)COC(=O)c1ccc(N)cc1,outcome,[1],inactive
same,outcome,[2],inactive
same,outcome,[3],inactive
same,outcome,[4],inactive
same,outcome,[5],inactive
same,outcome,[6],inactive
same,outcome,[7],inactive
CN(C)CC/C=C1\c2ccccc2Sc2ccc(Cl)cc21,outcome,[1],inactive
same,AC50,[2],33.1 µM (active)
same,outcome,[3],inactive
same,AC50,[4],35.7 µM (active)
same,outcome,[5],inactive
same,outcome,[6],inactive
same,AC50,[7],21.9 µM (active)
CCCCCN(CCCCC)C(=O)C(CCC(=O)O)NC(=O)c1ccc(Cl)c(Cl)c1 (stereo not given),outcome,[1],inactive
same,outcome,[2],inactive
same,outcome,[3],inactive
same,outcome,[4],inactive
same,outcome,[5],inactive
same,outcome,[6],inactive
same,outcome,[7],inactive
CNc1ccccc1,outcome,[1],inactive
same,outcome,[2],inactive
same,outcome,[3],inactive
same,outcome,[4],inactive
same,outcome,[5],inactive
same,outcome,[6],inactive
same,outcome,[7],inactive
CCCC(CCC)C(=O)OC1C[C@H]2CC[C@@H](C1)[N+]2(C)C (stereo not given in full),outcome,[1],inactive
same,outcome,[2],inactive
same,outcome,[3],inactive
same,outcome,[4],inactive
same,outcome,[5],inactive
same,outcome,[6],inactive
same,outcome,[7],inactive
CCOC(=O)c1cccc(N)c1,outcome,[1],inactive
same,outcome,[2],inactive
same,outcome,[3],inactive
same,outcome,[4],inactive
same,outcome,[5],inactive
same,outcome,[6],inactive
same,outcome,[7],inactive
O=C(O)C(S)C(S)C(=O)O (stereo not given),outcome,[1],inactive
same,outcome,[2],inactive
same,outcome,[3],inactive
same,outcome,[4],inactive
same,outcome,[5],inactive
same,outcome,[6],inactive
same,outcome,[7],inactive
Cc1cc(-c2ccc(N=Nc3cc(S(=O)(=O)O)c4ccccc4c3N)c(C)c2)ccc1N=Nc1cc(S(=O)(=O)O)c2ccccc2c1N,outcome,[1],inactive
same,AC50,[2],6.5 µM (active)
same,AC50,[3],12.6 µM (active)
same,outcome,[4],inactive
same,outcome,[5],inactive
same,outcome,[6],inactive
same,outcome,[7],inactive
CC(NNC(=O)c1ccccc1)c1ccccc1 (stereo not given),outcome,[1],inactive
same,outcome,[2],inactive
same,outcome,[3],inactive
same,outcome,[4],inactive
same,outcome,[5],inactive
same,outcome,[7],inactive
CCC(=O)Oc1ccc2c(c1)CC[C@@H]1[C@@H]2CC[C@]2(C)[C@@H](OC(=O)CC)CC[C@@H]12,outcome,[1],inactive
same,outcome,[2],inactive
same,outcome,[3],inactive
same,outcome,[4],inactive
same,outcome,[6],inactive
CN=C(NC#N)NCCSCc1csc(N=C(N)N)n1,outcome,[1],inactive
same,outcome,[2],inactive
same,outcome,[3],inactive
same,outcome,[4],inactive
same,outcome,[5],inactive
same,outcome,[7],inactive
C1CC(COCC2CO2)CCC1COCC1CO1 (stereo not given),outcome,[1],inactive
same,outcome,[2],inactive
same,outcome,[3],inactive
same,outcome,[4],inactive
same,outcome,[5],inactive
same,outcome,[7],inactive
NCCNCCO,outcome,[1],inactive
same,outcome,[2],inactive
same,outcome,[3],inactive
same,outcome,[4],inactive
same,outcome,[5],inactive
same,outcome,[7],inactive
O=[N+]([O-])c1ccc2c(c1)Cc1ccccc1-2,outcome,[1],inactive
same,outcome,[2],inactive
same,outcome,[3],inactive
same,outcome,[4],inactive
same,outcome,[5],inactive
same,outcome,[6],inactive
same,outcome,[7],inactive
same,AC50,PGR (gene 5241) [8],25 µM (active)
same,outcome,[9],inactive
same,outcome,[10],inactive
same,AC50,PGR (gene 5241) [11],31 µM (active)
same,outcome,[12],inactive
same,outcome,[13],inactive
same,outcome,[14],inactive
same,outcome,[15],inactive
same,AC50,[16],26.8 µM (active)
O=S(=O)(O)CCO,outcome,[1],inactive
same,outcome,[2],inactive
same,outcome,[3],inactive
same,outcome,[4],inactive
same,outcome,[6],inactive
